This is a sample that favours compounds with a hit; in the whole collection about 1.5% have one here.
PLC-beta3 inh: blocks human PLC-beta3 enzyme activity | AID 720704 | Q01970 | 370,000 compounds, 0.18% hits | inhibition, % at 12.2 µM | Purified PLC-beta3, fluorogenic substrate, fluorescence
PLC-gamma1 inh: PLC-gamma1 (human) inhibition, primary screen | purified PLC-gamma1, fluorogenic substrate, fluorescence | inhibition, % at 12.2 µM | 370,000 compounds, 0.84% hits; in the data active = inhibition above about 9.5%
HGIII-sPLA2 inh: Blocks human group III sPLA2 activity. inhibition, % at 12.2 µM. 370,000 compounds, 0.56% hits. Q9NZ20. QFRET BODIPY PC-A2 liposome hydrolysis, fluorescence. AID 743126;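 active = inhibition above mean plus 3 SD of compounds lying within the high and low control bounds, cut at about 19% in these data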
DAGLB inh: diacylglycerol lipase beta (human) inhibition. inhibition, % at 5.17 µM. Q8NCG7. 340,000 compounds, 0.059% hits. HEK293T DAGLB membrane lysate, EnzChek fluorogenic substrate; in the data active = inhibition above about 34%
PLCgamma1 ctr: counter-screen for PLC-beta3 inhibitors: inhibitors of human PLC-gamma1; inhibition, % at 12.3 µM; 3,300 compounds, 3.1% hits; purified PLC-gamma1, fluorogenic substrate, fluorescence; shares compounds with PLC-gamma1 inh; in the data active = inhibition above about 9.5%
PLCb3 confirm: confirmation of human PLC-beta3 inhibitors | purified PLC-beta3, fluorogenic substrate fluorescence | inhibition, % at 12.3 µM | 3,300 compounds, 1% hits | shares compounds with PLC-gamma1 inh
A number is an active result; 0 = inactive; - = no result given. Cut-off read from the data, not from the text of the source, unless noted: active = inhibition above about 11%; inactive = the rest.

SMILES | PLC-beta3 inh | PLC-gamma1 inh | HGIII-sPLA2 inh | DAGLB inh | PLCgamma1 ctr | PLCb3 confirm
CCOC(=O)C(C)(C)n1nnc(-c2ccc([N+](=O)[O-])cc2)n1 | 0 | 0 | 0 | 0 | - | -
O=C(OC12CCCN(C1)/C(=C/c1cccnc1)C2)c1ccco1 (stereo not drawn) | 0 | 0 | 0 | - | - | -
COc1ccc(NS(=O)(=O)c2cn(C)nc2C)cc1 | 0 | 11.5 | 0 | 0 | 0 | 0
FC(F)(F)c1cc(CO[C@@H]2CCCN[C@@H]2c2ccccc2)cc(C(F)(F)F)c1 | 0 | 10 | 0 | 0 | 0 | 0
O=C(NCCO)[C@H](Cc1ccccc1)NC1(C(=O)NCCN2CCOCC2)CCCCC1 | 0 | 0 | 0 | - | - | -
O=C(NCc1ccccc1)Nc1nnc([C@@H]2C[C@H](O)[C@@H](CO)O2)s1 | 0 | 15 | 0 | - | 0 | 0
Cc1ccc(C)c(OCC(O)CN2CCC(C)CC2)c1C (stereo not drawn) | 0 | 11 | 0 | 0 | 0 | 0
CC1=C(C(=O)OC(C)C)C(C2CC=CCC2)NC(=O)N1 (stereo not drawn) | 0 | 11.8 | 0 | 0 | 0 | 0
COc1ccc(C2C(C#N)=C(N)Nc3onc(C(C)(C)C)c32)c(OC)c1 (stereo not drawn) | 11 | 0 | 0 | 0 | 0 | 0
CC(=O)Nc1cccc(-c2cccc3nccn23)c1 | 0 | 0 | 0 | - | - | -
CC1=C(c2ccccc2)C(O)(c2ccccc2)C(C)C1=O (stereo not drawn) | 0 | 14 | 0 | 0 | 0 | 0
CC(C)(C)c1cc(-c2ccccc2)n[nH]1 | 0 | 11 | 0 | 0 | 0 | 0
COc1ccccc1C(=O)CSc1n[nH]c(N)n1 | 10.8 | 0 | 0 | 0 | 0 | 0
CCC[C@H]1[C@@H](NC(=O)C2CCC2)CC[C@@]23CCCN2C(=O)CCC[C@@H]13 | 0 | 0 | 0 | - | - | -
Nc1nc(N)c2cc(Sc3ccc(Cl)cc3)ccc2n1 | 0 | 0 | 0 | 0 | - | -
Nc1nonc1C(=O)N/N=C/c1cccc([N+](=O)[O-])c1 | 0 | 0 | 0 | 0 | - | -
O=[N+]([O-])c1cc(Br)c(Nc2ccccc2)c([N+](=O)[O-])c1 | 0 | 0 | 0 | 0 | - | -
C=CCn1c(=S)[nH]c2sc3c(c2c1=O)CCC3 | 0 | 0 | 0 | 0 | - | -
Cc1cccc(NCC(=O)N/N=C\c2cccn2C)c1 | 0 | 11 | 0 | 0 | 0 | 0
O=C(C1CCCN(Cc2ccc(Br)cc2)C1)N1CCCCC1 (stereo not drawn) | 0 | 13 | 0 | 0 | 0 | 0
CC(=O)N1CCc2cc(S(=O)(=O)NC(C(=O)Nc3ccc4c(c3)OCCO4)C(C)C)ccc21 (stereo not drawn) | 0 | 10.8 | 0 | 0 | 0 | 0
CCNC(=S)NNC(=O)c1cnccn1 | 0 | 0 | 0 | - | - | -
COC(=O)[C@]12C[C@H](CC(=O)N3CCN(C(=O)C4CC4)CC3)C(=O)N(Cc3ccc(Cl)cc3Cl)C1=C[C@H](COCc1ccccc1)O[C@@H]2C | 0 | 0 | 0 | - | - | -
COC(=O)c1cc(-c2ccc(Oc3ccccc3)cc2)c(=O)n2c1CCC2 | 0 | 0 | 0 | - | - | -
Clc1ccc([C@H]2OC[C@@]3(CNCC4CC4)CS[C@H](c4ccc(Cl)cc4)N23)cc1 | 0 | 0 | 0 | - | - | -
SMILES | PLC-beta3 inh | PLC-gamma1 inh | HGIII-sPLA2 inh | DAGLB inh | PLCgamma1 ctr | PLCb3 confirm
CCc1cc(=O)[nH]c(-n2[nH]c(-c3ccccc3)cc2=O)n1 | 0 | 0 | 0 | 0 | - | -
O=C(CN1C(=O)c2ccccc2S1(=O)=O)N1CCN(c2ccc(F)cc2)CC1 | 0 | 11 | 0 | 0 | 0 | 0
C[C@H]1[C@H](NC(=O)c2ccc(C(F)(F)F)cc2)CC[C@@]23CCCN2C(=O)CCC[C@@H]13 | 0 | 0 | 0 | - | - | -
COC(=O)[C@]12C[C@H](CC(=O)N3CCSCC3)C(=O)N(Cc3ccc(Cl)cc3Cl)C1=C[C@H](C1CCCC1)O[C@@H]2C | 0 | 0 | 0 | - | - | -
Cc1cc(NC(=O)c2cc(-c3ccccc3)on2)n(-c2ccccc2)n1 | 11.5 | 0 | 0 | 0 | 0 | 0
Cn1c(=O)c2c(ncn2CCC(=O)N/N=C/c2ccccc2)n(C)c1=O | 11 | 11 | 0 | 0 | 0 | 0
COc1cc(-c2csc(N3CCC(C(N)=O)CC3)n2)cc(OC)c1OC | 0 | 0 | 0 | - | - | -
COCCn1c(CN2CCN(c3ccc(OC)cc3)CC2)nc2c1c(=O)n(C)c(=O)n2C | 0 | 0 | 0 | 0 | - | -
OC(c1ccccc1)(c1ccccc1)C1CCN(CCCNc2ccc(C(F)(F)F)cc2)CC1 | 0 | 0 | 0 | - | - | -
Cc1oc2cc3oc(=O)c(CCC(=O)N[C@H](C(=O)O)C(C)C)c(C)c3cc2c1C | 0 | 0 | 0 | 0 | - | -
Cc1cc2oc(C(=O)Nc3nonc3C)c(C)c2cc1C | 0 | 9.6 | 0 | 0 | 0 | 0
O=C(Cc1cccs1)Nc1ccc(Cl)c(S(=O)(=O)N2CCOCC2)c1 | 0 | 0 | 0 | 0 | - | -
O=C(Oc1ccc([N+](=O)[O-])cc1)C1CC(=O)N(c2ccc3c(c2)OCCO3)C1 (stereo not drawn) | 0 | 13.4 | 0 | 0 | 0 | 0
COC(=O)C1CN(C2CCCC2)CCS(=O)(=O)N1Cc1ccc(C(F)(F)F)cc1 (stereo not drawn) | 0 | 0 | 0 | - | - | -
COc1ccc(NC(=O)N(C)C[C@H]2Oc3c(NC(=O)NC(C)C)cccc3C(=O)N([C@H](C)CO)C[C@@H]2C)cc1 | 11 | 0 | 0 | 0 | 0 | 0
O=C(Cc1cccs1)Nc1ccc(F)c(S(=O)(=O)N2CCOCC2)c1 | 0 | 9.9 | 0 | 0 | 0 | 0
CCCSc1nnc(-c2cccc(S(=O)(=O)N(C)C)c2)n1-c1cc(OC)ccc1OC | 0 | 0 | 0 | 0 | - | -
CN1C2=N[C@@H](c3cccc(C(F)(F)F)c3)CC(=O)N2/C(=C\c2ccccc2)[C@H]1c1ccccc1 | 0 | 0 | 0 | - | - | -
Cc1ccc2c(CN3CC(C)CC(C)C3)cc(=O)oc2c1C (stereo not drawn) | 0 | 11.1 | 0 | 0 | 0 | 0
Cc1cnc2ccc(F)cc2c1 | 0 | 12.2 | 0 | - | 0 | 0
CN(c1ccccc1)S(=O)(=O)c1ccc(Cl)c(C(=O)Nc2ccncc2)c1 | 0 | 9.8 | 0 | 0 | 0 | 0
O=C(Nc1ccc(Cl)cc1)c1ccc(CN2CCc3ccccc3C2)cc1 | 0 | 12.8 | 19.7 | 0 | 0 | 0
CCOc1ccccc1NC(=O)C1CCCN1C(=O)c1cccs1 (stereo not drawn) | 0 | 10 | 0 | 0 | 0 | 0
COc1ccc(CCNC(=O)CSc2ccccn2)cc1 | 0 | 0 | 0 | 0 | - | -
COC(=O)[C@]12C[C@H](CC(=O)N3CCCCC3)C(=O)N(Cc3ccc(Cl)cc3Cl)C1=C[C@H](COCc1ccccc1)O[C@@H]2C | 0 | 0 | 0 | - | - | -
SMILES | PLC-beta3 inh | PLC-gamma1 inh | HGIII-sPLA2 inh | DAGLB inh | PLCgamma1 ctr | PLCb3 confirm
Cc1ccc(C(=O)OCc2c(C)noc2C)cc1NC(=O)c1ccco1 | 0 | 11 | 0 | 0 | 0 | 0
CC(=O)Nc1ccc(NS(=O)(=O)c2cc(Cl)ccc2Cl)cc1 | 0 | 9.7 | 0 | 0 | 0 | 0
CC1CC(C)(C)NC(=S)N1CCCC(=O)Nc1ccc(F)cc1 (stereo not drawn) | 0 | 0 | 0 | 0 | - | -
Cc1ccc(S(=O)(=O)N2CCC(C(=O)NCc3cccs3)CC2)cc1 | 0 | 0 | 0 | - | - | -
O=C1N2CCSC2=NC1(NS(=O)(=O)c1ccccc1)C(F)(F)F (stereo not drawn) | 0 | 10.2 | 0 | 0 | 0 | 0
C=CC[C@]1(O)C(=O)N(c2ccccc2)c2ccccc21 | 0 | 0 | 0 | - | - | -
